High-throughput results deposited in PubChem by National Center for Advancing Translational Sciences (NCATS).
Sampled rows, rich in hits. Any-hit rate of the full collection: about 17%.
TDP1 cell CPT – DT40-hTDP1 cell growth loss with CPT; chicken DT40 Tdp1-/-;hTDP1 cells + 20 nM CPT, ATP luminescence, 48 h; Potency, µM (doses to about 46.2 µM), usual class: inhibitors; 12% of 420,000 active; further: nearly all actives have a fitted effect of over 55% in size
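Chicken DT40 Tdp1-/- cells stably complemented with human TDP1 were seeded at 400 cells/well in medium containing 20 nM camptothecin, exposed to pin-transferred compounds, and grown at 37 °C for at least 48 hr. Viability was read as ATP luminescence.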
HepG2 viability – kills HepG2 cells in TGF-b inhibitor counter-screen. HepG2 CAGA-GFP viability, ATP luminescence, 18 h. Potency, µM (titrated, usually from 46.1 µM), most hits filed as cytotoxic. 0.76% of 410,000 active. AID 588856
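HepG2 CAGA-GFP cells (1000/well, DMEM with 1% FBS) received compound, then TGF-beta at 500 pg/mL final, and were incubated 18 hours at 37 degrees C. Viability was read by CellTiter-Glo luminescence. Media-only wells were set as complete cell-killing and DMSO as no toxicity.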
TDP1 cell noCPT – qHTS for Inhibitors of human tyrosyl-DNA phosphodiesterase 1 (TDP1): qHTS in cells in absence of CPT; Potency, µM (top dose mostly 46.2 µM), most hits filed as inhibitors; DT40 Tdp1-/- hTDP1 cells, no CPT, ATP luminescence, 48 h; 15% of 420,000 active; further: nearly all actives have a fitted effect of over 55% in size
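Camptothecin absent (DMSO only). Human TDP1-complemented DT40 knockout cells, 400 cells/well, 37 °C for minimum 48 hr; ATP measured via CellTiter-Glo, 30 min dark incubation, luminescence.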
ATXN viability – cell viability loss in ATXN counter-screen | AID 651635 | S2 cells (HEK-293 line with an ATXN2-luciferase reporter) viability, CellTiter-Fluor protease fluorescence, 24 h | Potency, µM (highest dose often 56.7 µM), actives largely listed as cytotoxic | 0.49% of 400,000 active; further: nearly all actives have a fitted effect of over 40% in size
TGFb SMAD3 inh – blocks TGF-b signaling; HepG2 CAGA-GFP TGF-b/SMAD3 reporter, GFP fluorescence, 18 h; TGF-beta stimulated, 500 pg/mL final; Potency, µM (titrated, usually from 46.1 µM), hits mostly inhibitors; 1.2% of 410,000 active; further: nearly all actives have a fitted effect of over 65% in size
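Per well, imaged GFP fluorescence of HEPG2 CAGA-GFP cells gives the signal; cells get compound, then TGF-beta (500 pg/mL final), 18 h at 37 degrees C; %Activity versus -TGF-beta and +DMSO controls.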
ATXN2 expr inh – inhibitors of ATXN2 expression; HEK-293 ATXN2-luciferase reporter, luminescence, 24 h; Potency, µM (highest dose often 57 µM), hits mostly inhibitors; 0.72% of 360,000 active; further: nearly all actives have a fitted effect of over 55% in size
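ATXN2-luciferase reporter cells (luciferase flanked by upstream and downstream ATXN2 gene portions) were treated 24 h at 37 °C with compounds at up to 57 uM. SteadyGlo luminescence gave expression; GF-AFC fluorescence gave viability.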
Numbers stand for hits; – = inactive; ? = inconclusive; · = no result shown. The call rests on the fitted dose curve; in most records, active means well fitted curve in the direction sought with a large enough effect; inconclusive means small, poorly fitted or top-dose-only effect, or another doubt; inactive means no such curve, though single readings can be large; an effect the other way counts as inactive or inconclusive.

SMILES | TDP1 cell CPT | HepG2 viability | TDP1 cell noCPT | ATXN viability | TGFb SMAD3 inh | ATXN2 expr inh
Cc1ccc(N2CCN(S(=O)(=O)c3cc(C(=O)Nc4cc(Cl)cc(Cl)c4)ccc3F)CC2C)cc1 (centres undefined) | ? | – | 16.4µM | ? | ? | –
O=C(NCCS(=O)(=O)N1CCN(c2ccccc2)CC1)C12CC3CC(CC(C3)C1)C2 | 26µM | – | 21µM | – | – | ·
COc1cccc(Cn2cnc(-c3ccccc3OC)c2-c2cccnc2)c1 | ? | · | ? | – | · | –
CCN(CC1CCCO1)C(=O)c1cc(COc2ccc(OC)cc2Cl)on1 (centres undefined) | ? | – | – | – | – | –
O=C(Nc1cccc(Cl)c1N1CCOCC1)c1ccc([N+](=O)[O-])o1 | ? | – | ? | – | – | –
CCN(CC)S(=O)(=O)c1ccc(N/N=C/c2ccc(O)cc2O)nc1 | 4.6µM | – | 5.8µM | ? | – | 2.8µM
COC(=O)c1ccc(NC(=S)NC2CCc3ccccc32)cc1 (centres undefined) | – | – | – | – | – | –
O=P(c1ccccc1)(c1ccccc1)c1cc(S(=O)(=O)O)ccc1O | – | – | – | – | – | –
CCN1CCn2c3c(c4cc(C)ccc42)CCCC31 (centres undefined) | ? | – | 23µM | – | – | –
CC(C)(O)C#Cc1ccc(C(=O)NC(CCCNC(N)=O)C(=O)O)s1 (centres undefined) | – | – | – | – | – | –
CC(=O)Nc1nonc1-c1nnc(SCc2cccc(Br)c2)n1C | 16µM | – | 18µM | – | – | –
CN(CC(=O)Nc1cccc(F)c1)CC(=O)Nc1cccc(S(=O)(=O)N2CCCCC2)c1 | ? | – | 20.6µM | ? | – | –
COc1cc(/C=C/c2cc[n+](C)c3ccccc23)cc(OC)c1OC | – | – | – | · | – | ·
N#Cc1ncc(Cl)c2ccccc12 | – | 15.8µM | – | – | – | ·
CCN(CC)S(=O)(=O)c1ccc(N2CCOCC2)c(NC(=O)c2ccco2)c1 | ? | – | ? | – | – | –
COc1ccccc1/C=C/CN1CCCC(CO)(Cc2cccc(Cl)c2)C1 (centres undefined) | ? | – | 23.1µM | – | ? | ?
Cn1c(CCCNC(=O)c2ccco2)nc2ccccc21 | – | – | – | – | – | –
Cc1ccc(C(=O)N(c2ccc(C)cc2)S(=O)(=O)c2ccc(Cl)cc2)cc1 | ? | – | 23µM | ? | ? | ?
FC(F)(F)c1ccc(C2[C@H]3CN(Cc4ccc(-c5ccccc5)cc4)[C@H](c4ccccc4)C34CC2(c2ccccc2)C4)cc1 (some centres undefined) | ? | – | ? | – | – | –
N#C/C(=C\c1ccc(N2CCCCC2)o1)C(=O)Nc1cccc(Br)c1 | ? | – | 7.3µM | · | – | ·
CCSc1ncc(/C=N/Nc2ccccc2)n1C | 23µM | – | 16µM | – | – | –
CCSc1ncc(/C=N/Nc2ccc(Cl)cc2)n1C | ? | – | ? | – | – | –
O=C(COC(=O)c1ccc(F)c([N+](=O)[O-])c1)NC(=O)NCc1ccccc1 | 21µM | – | ? | ? | ? | ?
CCOC(=O)c1cccc(NC(=O)CCc2c(C)nn(-c3ccc(N4CCOCC4)nn3)c2C)c1 | 29µM | – | ? | – | ? | –
Cc1ccc(-n2nc3c(=O)n(C(C)C(=O)NCc4ccc(OC(C)C)cc4)nc(C)c3c2C)cc1 (centres undefined) | 16µM | – | 13µM | · | ? | ·
SMILES | TDP1 cell CPT | HepG2 viability | TDP1 cell noCPT | ATXN viability | TGFb SMAD3 inh | ATXN2 expr inh
CC(C)Cn1nc(NC(=O)c2ccco2)c2cc3ccccc3nc21 | 14.6µM | – | 13µM | – | – | –
O=C1C(Cl)=C(NCCc2ccccc2)C(=O)c2ccccc21 | 0.82µM | – | 1.5µM | – | ? | 32µM
O=C(c1ccccc1)N1N=C(c2ccccc2)CC1(O)C(F)(F)F (centres undefined) | – | – | – | · | – | ·
COc1cc(/C=N\NC(=O)CN2CCOCC2)ccc1OCC(=O)Nc1ccc(C)c(C)c1 | ? | – | ? | – | – | –
COc1ccc(NC(=O)CSc2nc(-c3ccc(OC)c(OC)c3)[nH]c2-c2ccc(C)cc2)cc1 | 5.8µM | – | ? | – | ? | –
O=C(Nc1ccc2oc(-c3ccccc3F)nc2c1)c1ccccc1Cl | ? | – | 13µM | – | ? | –
Cc1cc(N2CCOCC2)nc2ccc(NC(=S)NCCC(C)C)cc12 | 18µM | – | 21µM | – | – | –
CCN(CC)S(=O)(=O)c1ccc(N2CCOCC2)c(NC(=S)NC(=O)c2ccco2)c1 | 10µM | – | ? | – | – | ?
C[C@H](CO)N1C[C@H](C)[C@@H](CN(C)S(=O)(=O)c2cccs2)Oc2c(NS(=O)(=O)c3ccccc3)cccc2C1=O | – | – | – | – | – | –
Nc1c(C(=O)NCC2CCCO2)sc2nc3c(c(-c4ccco4)c12)CC/C3=C\c1ccco1 (centres undefined) | ? | – | 25.9µM | – | 17.8µM | –
CCOC(=O)Cc1csc(NC(=O)c2ccc(C)c(S(=O)(=O)N3CCOCC3)c2)n1 | ? | – | – | – | – | –
O=C(O)c1ccc(/C=N/NC(=O)c2ccc3c(c2)OCCO3)cc1 | – | – | – | – | – | ·
CC(=O)c1sc(NC(=O)COc2ccc([N+](=O)[O-])cc2)nc1C | – | – | – | – | – | –
Cc1cc(C)cc(Oc2ccccc2/C=N\O)c1 | – | – | – | – | ? | –
CCOc1ccc(NC(=O)Cn2c(=O)cc(C)c3c(C)nn(C)c32)cc1 | 21µM | – | 8.2µM | – | – | –
Cc1cc(C(=O)CSc2nnc(-c3ccccc3F)o2)c(C)n1Cc1cccs1 | 23.1µM | – | ? | – | – | –
O=C(NNC(=S)Nc1cccc(Cl)c1)c1ccccc1OC(F)F | ? | 4.5µM | ? | – | 13µM | ?
O=C(NCCc1ccc(F)cc1)C(=O)NCC(c1cccs1)S(=O)(=O)c1ccc(F)cc1 (centres undefined) | ? | – | ? | ? | – | ?
OCCC1CN(Cc2cccc(C(F)(F)F)c2)CCN1Cc1ccccc1 (centres undefined) | ? | – | ? | – | – | –
Nc1ccccc1N1CCN(C(=O)c2ccccc2)CC1 | – | – | – | ? | – | –
COc1cc2nncc(SC)c2cc1OC | ? | – | ? | – | – | –
Brc1cccc(CN2CCCCCC2)c1 | – | – | – | – | – | –
O=C(CSc1nnc(-c2ccc3c(c2)OCO3)o1)Nc1ncc(Cl)cc1Cl | 21µM | – | 21µM | ? | ? | ·
